Screen size: about 39,000 compounds; about 3,300 (8.5%) were called active. The entries come from a sample that favours actives as a whole.

This assay has as its system HepG2. The assay can be described thus: cytotoxicity call (relative viability < 0.9). The note with it: 10 µM.
On to `CC1=CC(=O)C2=C(C)CCC3C(C)C(=O)OC3C12` (stereo not drawn), for which the cytotoxicity call is “inactive”. In the case of `C[C@@H]1CN([C@@H](C)CO)C(=O)Cc2cc(NC(=O)CCC(F)(F)F)ccc2O[C@H]1CN(C)Cc1ccc(C(F)(F)F)cc1`, the cytotoxicity call was “inactive”. With `C[C@H](CO)N1C[C@H](C)[C@@H](CN(C)S(=O)(=O)c2ccccc2)Oc2c(NC(=O)C3CC3)cccc2C1=O`, the cytotoxicity call was “inactive”. For `Cc1noc(C)c1NC(=O)N[C@@H]1C=C[C@H](CC(=O)NCCCN(C)C)O[C@@H]1CO` the value was “inactive”; for `O=C(C[C@@H]1CC=CCC[C@H](Cc2ccc(F)cc2)C(=O)OC[C@H](Cc2c[nH]c3ccccc23)NC1=O)N[C@@H](CO)Cc1ccccc1`, “inactive”.

Take `COc1ccc(NC(=O)N(C)C[C@@H]2OCCCC[C@H](C)Oc3ccc(NS(=O)(=O)c4ccc(OC)cc4)cc3C(=O)N([C@H](C)CO)C[C@@H]2C)cc1`: the cytotoxicity call was “inactive”. Under `COc1ccc(NC(=O)Nc2cccc3c2O[C@@H](CN(C)Cc2ccc(C(F)(F)F)cc2)[C@@H](C)CN([C@@H](C)CO)C3=O)cc1` stands “inactive”. Under `COc1cccc(S(=O)(=O)N2C[C@@H](O)COC[C@@H]3O[C@H](CC(=O)N4CCN(C)CC4)CC[C@H]32)c1` stands “inactive”; under `C[C@@H]1CCCCO[C@@H](CN(C)S(=O)(=O)c2cn(C)cn2)[C@H](C)CN([C@H](C)CO)C(=O)c2cc(NS(C)(=O)=O)ccc2O1`, “inactive”; under `C[C@H]1CCCCO[C@@H](CN(C)C(=O)Nc2ccc3c(c2)OCO3)[C@@H](C)CN([C@@H](C)CO)C(=O)c2cc(NC(=O)Nc3ccccc3)ccc2O1`, “inactive”. Under `C[C@H](CO)N1C[C@H](C)[C@@H](CN(C)S(=O)(=O)c2ccc(F)cc2)Oc2ccc(NS(=O)(=O)c3cccs3)cc2CC1=O` stands “inactive”; under `C[C@H]1CN([C@@H](C)CO)S(=O)(=O)c2ccc(Br)cc2O[C@H]1CN(C)C(=O)Cc1ccncc1`, “inactive”; under `CC(C)NCC(O)COc1cccc2[nH]c3ccccc3c12` (stereo not drawn), “active”.

`C[C@H]1CN([C@@H](C)CO)C(=O)c2cccc(NC(=O)c3nc4ccccc4s3)c2O[C@@H]1CN(C)S(C)(=O)=O`: the cytotoxicity call is “inactive”.

Consider `COCCN1C(=O)C2=C(C1=O)[C@H]1N(C)c3ccccc3[C@@]13C[C@@H](CO)N(C(C)=O)C3=N2`, for which the cytotoxicity call is “inactive”. On to `CO[C@H]1CN(C)C(=O)c2ccc(NS(=O)(=O)CC(F)(F)F)cc2OC[C@H](C)N(C(=O)NC(C)C)C[C@@H]1C`, for which the cytotoxicity call was “inactive”. Under `CCCC#Cc1cnc2c(c1)C(=O)N([C@H](C)CO)C[C@H](C)[C@@H](CN(C)S(=O)(=O)c1cn(C)cn1)O2` stands “inactive”; under `COc1ccc([Si](C)(C)[C@H]2[C@H](CCn3cc([C@H](O)c4ccccc4)nn3)O[C@@]3(C(=O)N(Cc4cccc(N5C(=O)c6cccc7cccc5c67)c4)c4ccccc43)[C@@H]2C)cc1`, “inactive”. Consider `Cc1ccc(S(=O)(=O)N(C)C[C@H]2Oc3c(NS(=O)(=O)c4cn(C)cn4)cccc3C(=O)N([C@H](C)CO)C[C@@H]2C)cc1`, for which the cytotoxicity call was “inactive”.

On to `C[C@@H]1CCCCO[C@H](CN(C)C(=O)Nc2ccc(C(F)(F)F)cc2)[C@H](C)CN([C@@H](C)CO)C(=O)c2cc(NC(=O)c3ccccc3)ccc2O1`, for which the cytotoxicity call is “inactive”. Under `COc1ccc(S(=O)(=O)N(C)C[C@H]2Oc3c(NC(=O)c4ccncc4)cccc3C(=O)N([C@@H](C)CO)C[C@H]2C)cc1` stands “active”; under `C[C@@H]1CCCCO[C@H](CN(C)C(=O)Nc2ccc3c(c2)OCO3)[C@H](C)CN([C@H](C)CO)C(=O)c2cc(NC(=O)NC3CCCCC3)ccc2O1`, “active”. Under `C[C@H]1CN([C@@H](C)CO)C(=O)Cc2cc(NC(=O)CCC(F)(F)F)ccc2O[C@H]1CN(C)Cc1ccc(C(=O)Nc2ccccc2N)cc1` stands “active”; under `C[C@@H]1CN([C@@H](C)CO)C(=O)Cc2cc(NS(=O)(=O)c3cn(C)cn3)ccc2O[C@H]1CN(C)C(=O)NC1CCCCC1`, “inactive”; under `COc1ccc([C@H]([C@H](Cc2ccccc2)OC(C)=O)N(CC#C[C@@H](O[Si](c2ccccc2)(c2ccccc2)C(C)(C)C)c2ccccc2)[C@@H](Cc2ccccc2)C(OC)OC)cc1`, “inactive”. Under `COc1ccc(NC(=O)Nc2ccc3c(c2)C(=O)N([C@@H](C)CO)C[C@H](C)[C@@H](CN(C)S(=O)(=O)c2ccc(Cl)cc2)OCCCC[C@@H](C)O3)cc1` stands “inactive”. On to `C[C@@H]1CN([C@H](C)CO)C(=O)c2cc(NC(=O)CCN3CCOCC3)ccc2O[C@@H]1CN(C)C(=O)Nc1ccc(F)cc1`, for which the cytotoxicity call is “inactive”. As for `NC(Cc1cc(I)c(Oc2ccc(O)c(I)c2)c(I)c1)C(=O)O` (stereo not drawn), the cytotoxicity call was “inactive”. With `CC/N=C1\S[C@@H](CC(=O)NC)C(=O)N1CC`, the cytotoxicity call is “inactive”. Under `C[C@H](CO)N1C[C@H](C)[C@H](CN(C)CC2CCCCC2)Oc2ccc(NC(=O)Nc3ccc(C(F)(F)F)cc3)cc2CC1=O` stands “active”; under `Cc1noc(C)c1NC(=O)N[C@H]1CC[C@H](CC(=O)N2CCN(C)CC2)O[C@@H]1CO`, “inactive”; under `C[C@@H]1CCCCO[C@@H](CN(C)CC2CC2)[C@H](C)CN([C@@H](C)CO)C(=O)c2cc(NC(=O)Nc3ccc(C(F)(F)F)cc3)ccc2O1`, “inactive”. In the case of `C[C@H]1CCCCO[C@H](CN(C)C(=O)Nc2ccc3c(c2)OCO3)[C@@H](C)CN([C@@H](C)CO)C(=O)c2cc(NS(=O)(=O)c3ccc(F)cc3)ccc2O1`, the cytotoxicity call is “inactive”. For `C[C@@H]1CN([C@@H](C)CO)C(=O)c2cc(NS(=O)(=O)c3ccc(Cl)cc3)ccc2O[C@@H](C)CCCCO[C@@H]1CN(C)Cc1ccc(C(F)(F)F)cc1` the value was “inactive”; for `O=C(Nc1ccccc1)C1=C[C@H](c2ccc3c(c2)Cc2ccccc2-3)C[C@H](OCc2ccc(CO)cc2)O1`, “inactive”. Under `C[C@@H]1CCCCO[C@@H](CN(C)C(=O)Nc2ccccc2)[C@H](C)CN([C@H](C)CO)C(=O)c2cc(NS(=O)(=O)c3ccccc3)ccc2O1` stands “inactive”; under `Cc1noc(C)c1S(=O)(=O)Nc1cccc2c1O[C@H](CN(C)S(C)(=O)=O)[C@H](C)CN([C@H](C)CO)C2=O`, “inactive”; under `Cc1ccc(S[C@]2(C(=O)NC(C)C)CC(=O)N(Cc3ccccc3C(F)(F)F)[C@@H]2c2ccc(CO)cc2I)cc1`, “inactive”. For `COc1ccc(NC(=O)N(C)C[C@H]2OCCCC[C@H](C)Oc3ccc(NC(=O)c4ccccc4)cc3C(=O)N([C@H](C)CO)C[C@@H]2C)cc1` the value was “inactive”; for `C[C@H](CO)N1C[C@H](C)[C@@H](CN(C)Cc2ccc3c(c2)OCO3)Oc2ccc(NC(=O)Nc3ccc(C(F)(F)F)cc3)cc2CC1=O`, “active”; for `COc1cccc2c1C(=O)c1c(O)c3c(c(O)c1C2=O)C[C@@](O)(C(=O)CO)C[C@@H]3O[C@H]1C[C@H](N)[C@@H](O)[C@H](C)O1`, “active”. Regarding `Cc1noc(C)c1NC(=O)N(C)C[C@@H]1OCCCC[C@@H](C)Oc2ccc(NC(=O)c3ccccc3)cc2C(=O)N([C@H](C)CO)C[C@H]1C`, the cytotoxicity call is “inactive”. For `C[C@H]1CN([C@@H](C)CO)C(=O)Cc2cc(NC(=O)CCC(F)(F)F)ccc2O[C@@H]1CN(C)S(C)(=O)=O` the value was “inactive”. Under `C[C@H](CO)N1C[C@H](C)[C@@H](CN(C)S(=O)(=O)c2cn(C)cn2)Oc2cc(Br)ccc2S1(=O)=O` stands “inactive”; under `Cc1noc(C)c1S(=O)(=O)Nc1ccc2c(c1)C(=O)N([C@H](C)CO)C[C@H](C)[C@H](CN(C)Cc1ccc3c(c1)OCO3)O2`, “inactive”; under `C[C@@H]1CN([C@@H](C)CO)S(=O)(=O)c2ccc(C#CCN(C)C)cc2O[C@H]1CN(C)Cc1ccccc1F`, “inactive”.

Take `COc1ccc(S(=O)(=O)N(C)C[C@H]2OCCCC[C@H](C)Oc3ccc(NC(=O)Nc4ccc(C(F)(F)F)cc4)cc3C(=O)N([C@@H](C)CO)C[C@@H]2C)cc1`: the cytotoxicity call was “inactive”. For `N#CCNC(=O)CN1C(=O)c2ccccc2C1=O` the value was “inactive”; for `COC(=O)[C@@]12O[C@@H]1[C@H](O[C@@H]1O[C@H](CO)[C@@H](O)[C@H](O)[C@H]1O)C[C@H]1[C@]3(C)C[C@@H](c4ccoc4)OC(=O)[C@H]3CC[C@]12C`, “active”.

On to `Cc1noc(C)c1NC(=O)Nc1ccc2c(c1)CC(=O)N([C@H](C)CO)C[C@H](C)[C@@H](CN(C)Cc1ccc(Oc3ccccc3)cc1)O2`, for which the cytotoxicity call is “inactive”. Under `C[C@H](CO)N1C[C@H](C)[C@@H](CN(C)C(=O)C2CCCCC2)Oc2cc(Br)ccc2S1(=O)=O` stands “inactive”; under `C[C@H]1CCCCO[C@H](CN(C)S(=O)(=O)c2ccccc2)[C@@H](C)CN([C@@H](C)CO)C(=O)c2cc(NC(=O)Nc3ccc4c(c3)OCO4)ccc2O1`, “active”. Under `COc1ccc(S(=O)(=O)N(C)C[C@H]2OCCCC[C@@H](C)Oc3ccc(NS(=O)(=O)c4ccc(Cl)cc4)cc3C(=O)N([C@H](C)CO)C[C@H]2C)cc1` stands “active”; under `C[C@@H]1CN([C@@H](C)CO)C(=O)c2cc(NC(=O)Nc3ccc(F)cc3)ccc2O[C@@H](C)CCCCO[C@@H]1CN(C)Cc1ccc(C(F)(F)F)cc1`, “inactive”.

With `CC(=O)O[C@H]1CC(C)(C)C[C@H]2[C@]13CO[C@@]21CC[C@H]2[C@@]4(C)CC[C@H](O[C@@H]5OC[C@H](O[C@@H]6O[C@H](CO)[C@@H](O)[C@H](O)[C@H]6O[C@@H]6OC[C@@H](O[C@@H]7O[C@H](CO)[C@@H](O)[C@H](O)[C@H]7O)[C@H](O)[C@H]6O)[C@H](O)[C@H]5O[C@@H]5O[C@H](CO)[C@@H](O)[C@H](O)[C@H]5O)[C@@](C)(CO)[C@@H]4CC[C@@]2(C)[C@]1(C)C[C@H]3O`, the cytotoxicity call was “active”. Under `O=C(C[C@H]1CC[C@@H](NC(=O)CN2CCOCC2)[C@@H](CO)O1)NC1CCC1` stands “inactive”; under `C[C@H](CO)N1C[C@H](C)[C@@H](CN(C)Cc2ccc3c(c2)OCO3)OCCCC[C@H](C)Oc2ccc(NC(=O)Nc3cccc4ccccc34)cc2C1=O`, “inactive”. Under `C[C@@H]1CN([C@@H](C)CO)C(=O)c2cc(NC(=O)Cc3ccccc3)ccc2O[C@@H]1CN(C)Cc1ccc(C(=O)Nc2ccccc2N)cc1` stands “inactive”; under `COCCNC(=O)C[C@H]1CC[C@H]2[C@H](COc3ccc(NC(=O)Nc4cccc(F)c4)cc3C(=O)N2C)O1`, “inactive”. Under `COc1ccc(NC(=O)Nc2ccc3c(c2)C(=O)N([C@H](C)CO)C[C@H](C)[C@@H](CN(C)Cc2ccc(C(F)(F)F)cc2)O3)cc1` stands “inactive”. On to `C[C@@H]1CN([C@@H](C)CO)C(=O)Cc2cc(NC(=O)Cc3ccccc3)ccc2O[C@@H]1CN(C)Cc1ccc(Cl)c(Cl)c1`, for which the cytotoxicity call is “active”. On to `CCO[C@@H]1OC(C(=O)N2CCCCCCC2)=C[C@H](c2coc3ccccc3c2=O)[C@H]1CCCOC(=O)NCCCCCC(=O)NO`, for which the cytotoxicity call was “inactive”. Under `C[C@H]1CN([C@@H](C)CO)C(=O)c2cc(C#CCN(C)C)cnc2O[C@H]1CN(C)S(C)(=O)=O` stands “inactive”; under `N[C@H](CO)COCc1ccccc1`, “inactive”.
